Results published in PubChem BioAssay AID1159580 (chemical genetic matrix, 2015).
The campaign covered roughly 5,500 compounds. About 2,000 (36%) were called active. Inconclusive results (about 18%) are left out. Rule as the data show it: active = normalized growth mostly below about 0.91 (no sharp cut-off); inconclusive = no clear call, values can overlap the other calls; inactive = mostly above about 0.92. The list shows a part of the results.

Assay: chemical genetic growth profiling, strain panel (AID 1159580);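 also: tested at 20 µM; growth read once vehicle control cultures reached saturation at 30 °C; 1 = growth at the plate median or of vehicle wells; lower values mean less growth of the strain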
Conditions: growth OD

Measured: normalized growth

O=C(O)[C@H](O)[C@@](O)(Cc1ccc(O)cc1)C(=O)O
inactive: S. cerevisiae deletion strains, locus YJR066W, strain TOR1, active compounds read low 0.995 | S. cerevisiae deletion strains, locus YJR075W, strain HOC1, active compounds read low 1.03 | S. cerevisiae deletion strains, locus YKL009W, strain mrt4, active compounds read low 1.07 | S. cerevisiae deletion strains, locus YKL068W, active compounds read low 1 | S. cerevisiae deletion strains, locus YKL085W, strain MDH1 (second series), active compounds read low 1.02 | S. cerevisiae deletion strains, locus YKL085W, strain MDH1, active compounds read low 1.02 | S. cerevisiae deletion strains, locus YKL160W, strain elf1, active compounds read low 1.01 | S. cerevisiae deletion strains, locus YKL190W, strain CNB1, active compounds read low 1.02 | S. cerevisiae deletion strains, locus YKR001C, strain vps1, active compounds read low 1.02 | S. cerevisiae deletion strains, locus YKR026C, strain gcn3, active compounds read low 1 | S. cerevisiae deletion strains, locus YKR091W, strain srl3, active compounds read low 1 | S. cerevisiae deletion strains, locus YLL001W, strain dnm1, active compounds read low 1.03 | S. cerevisiae deletion strains, locus YLL026W, active compounds read low 1 | S. cerevisiae deletion strains, locus YLL041C, strain sdh2, active compounds read low 1 | S. cerevisiae deletion strains, locus YLR027C, strain aat2, active compounds read low 1.01 | S. cerevisiae deletion strains, locus YLR039C, strain RIC1, active compounds read low 1.13 | S. cerevisiae deletion strains, locus YLR058C, strain SHM2, active compounds read low 1.04 | S. cerevisiae deletion strains, locus YLR102C, strain apc9, active compounds read low 0.994 | S. cerevisiae deletion strains, locus YLR113W, strain HOG1, active compounds read low 1 | S. cerevisiae deletion strains, locus YLR221C, strain rsa3, active compounds read low 1.03 | S. cerevisiae deletion strains, locus YLR258W, strain gsy2, active compounds read low 1.01 | S. cerevisiae deletion strains, locus YLR262C, strain YPT6 (second series), active compounds read low 1.03 | S. cerevisiae deletion strains, locus YLR268W, strain sec22, active compounds read low 1.04 | S. cerevisiae deletion strains, locus YLR320W, strain mms22, active compounds read low 1.03 | S. cerevisiae deletion strains, locus YLR330W, strain CHS5, active compounds read low 1.02 | S. cerevisiae deletion strains, locus YLR342W, strain FKS1 (second series), active compounds read low 1.09 | S. cerevisiae deletion strains, locus YLR342W, strain FKS1, active compounds read low 1.01 | S. cerevisiae deletion strains, locus YLR357W, strain rsc2, active compounds read low 1.01 | S. cerevisiae deletion strains, locus YLR370C, strain arc18, active compounds read low 1.01 | S. cerevisiae deletion strains, locus YLR371W, strain rom2, active compounds read low 1 | S. cerevisiae deletion strains, locus YLR384C, strain iki3, active compounds read low 1.01 | S. cerevisiae deletion strains, locus YLR418C, strain cdc73, active compounds read low 1.01 | S. cerevisiae deletion strains, locus YML016C, strain PPZ1, active compounds read low 1.01 | S. cerevisiae deletion strains, locus YML032C, strain rad52, active compounds read low 1.01 | S. cerevisiae deletion strains, locus YML120C, strain ndi1, active compounds read low 1 | S. cerevisiae deletion strains, locus YML124C, strain tub3, active compounds read low 1.01 | S. cerevisiae deletion strains, locus YMR058W, strain fet3, active compounds read low 1.02 | S. cerevisiae deletion strains, locus YMR078C, strain ctf18, active compounds read low 0.982 | S. cerevisiae deletion strains, locus YMR125W, strain sto1, active compounds read low 1.01 | S. cerevisiae deletion strains, locus YMR129W, active compounds read low 1.01 | S. cerevisiae deletion strains, locus YMR205C, strain PFK2, active compounds read low 1.02 | S. cerevisiae deletion strains, locus YMR223W, strain ubp8, active compounds read low 1.01 | S. cerevisiae deletion strains, locus YMR231W, strain pep5, active compounds read low 0.998 | S. cerevisiae deletion strains, locus YMR263W, strain SAP30, active compounds read low 1.02 | S. cerevisiae deletion strains, locus YMR307W, strain GAS1, active compounds read low 1.04 | S. cerevisiae deletion strains, locus YNL067W, strain RPL9B, active compounds read low 1.02 | S. cerevisiae deletion strains, locus YNL071W, strain lat1, active compounds read low 1.01 | S. cerevisiae deletion strains, locus YNL153C, strain GIM3, active compounds read low 1.02 | S. cerevisiae deletion strains, locus YNL183C, strain NPR1, active compounds read low 1.01 | S. cerevisiae deletion strains, locus YNL209W, strain ssb2, active compounds read low 1 | S. cerevisiae deletion strains, locus YNL233W, strain BNI4, active compounds read low 1.04 | S. cerevisiae deletion strains, locus YNL248C, strain rpa49, active compounds read low 1 | S. cerevisiae deletion strains, locus YNL250W, strain rad50, active compounds read low 1.01 | S. cerevisiae deletion strains, locus YNL271C, strain bni1, active compounds read low 1.01 | S. cerevisiae deletion strains, locus YNL298W, strain CLA4, active compounds read low 0.987 | S. cerevisiae deletion strains, locus YNL307C, strain MCK1, active compounds read low 0.987 | S. cerevisiae deletion strains, locus YNL322C, strain KRE1 (second series), active compounds read low 1.01 | S. cerevisiae deletion strains, locus YNR049C, strain mso1, active compounds read low 1 | S. cerevisiae deletion strains, locus YNR052C, strain pop2, active compounds read low 0.995 | S. cerevisiae deletion strains, locus YOL006C, strain TOP1, active compounds read low 1.25 | S. cerevisiae deletion strains, locus YOL012C, strain htz1 0.973 | S. cerevisiae deletion strains, locus YOL147C, strain pex11, active compounds read low 1 | S. cerevisiae deletion strains, locus YOR001W, strain rrp6, active compounds read low 0.986 | S. cerevisiae deletion strains, locus YOR061W, strain CKA2, active compounds read low 1.04 | S. cerevisiae deletion strains, locus YOR069W, strain VPS5, active compounds read low 1.01 | S. cerevisiae deletion strains, locus YOR070C, strain gyp1, active compounds read low 1.02 | S. cerevisiae deletion strains, locus YOR080W, strain dia2, active compounds read low 1.01 | S. cerevisiae deletion strains, locus YOR083W, strain WHI5, active compounds read low 1.03 | S. cerevisiae deletion strains, locus YOR106W, strain vam3, active compounds read low 1.01 | S. cerevisiae deletion strains, locus YOR136W, strain idh2, active compounds read low 1.01 | S. cerevisiae deletion strains, locus YOR144C, strain elg1, active compounds read low 1 | S. cerevisiae deletion strains, locus YOR184W, strain ser1, active compounds read low 1.04 | S. cerevisiae deletion strains, locus YOR231W, strain MKK1, active compounds read low 1.02 | S. cerevisiae deletion strains, locus YOR265W, strain rbl2, active compounds read low 1 | S. cerevisiae deletion strains, locus YOR270C, strain vph1, active compounds read low 1.05 | S. cerevisiae deletion strains, locus YOR290C, strain snf2, active compounds read low 1.01 | S. cerevisiae deletion strains, locus YOR316C, strain cot1, active compounds read low 1 | S. cerevisiae deletion strains, locus YPL051W, strain arl3, active compounds read low 1.05 | S. cerevisiae deletion strains, locus YPL078C, strain atp4, active compounds read low 1.01 | S. cerevisiae deletion strains, locus YPL106C, strain sse1, active compounds read low 1.01 | S. cerevisiae deletion strains, locus YPL240C, strain hsp82, active compounds read low 1.01 | S. cerevisiae deletion strains, locus YPL241C, strain CIN2, active compounds read low 1.01 | S. cerevisiae deletion strains, locus YPL256C, strain CLN2, active compounds read low 0.993 | S. cerevisiae deletion strains, locus YPR119W, strain clb2, active compounds read low 1 | S. cerevisiae deletion strains, locus YPR141C, strain kar3, active compounds read low 1 | S. cerevisiae deletion strains, locus YPR163C, strain tif3, active compounds read low 0.992 | S. cerevisiae deletion strains, locus YPR167C, strain met16, active compounds read low 1.01 | S. cerevisiae deletion strains, strain wtn01, active compounds read low 1.02 | S. cerevisiae strains, strain wild type, active compounds read low 1.03
